Most compounds without a hit are left out; they make up all but 31% or so of the library.
CYP2C19 act – activators of human cytochrome P450 2C19; activation factor at 5 µM; 96,000 tested, under 10 active; P33261; recombinant CYP2C19, luciferin-H EGE luminescence; hits give high values; 0 = fully inhibited enzyme, 1 = untreated enzyme;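 active = activation factor of at least 2 at 5 µM in the primary screen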;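 note: 0 = wells with 2.5 mM tranylcypromine and 1 = vehicle-only wells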
CYP2C19 inh – blocks human cytochrome P450 2C19 | inhibition, % at 5 µM | P33261 | 21% of 96,000 active | CYP2C19 Supersomes, luciferin-H EGE luminescence, 30 min;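 active = CYP2C19 inhibition above a set limit at 5 µM in the primary screen, cut at about 50% in these data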;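 note: plate controls were negative control wells for no effect and 2.5 mM tranylcypromine positive control for full effect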
CYP2C9 inh – inhibitors of human CYP2C9 | P11712 | CYP2C9 Supersomes, luciferin-H conversion, luminescence | inhibition, % at 5 µM | 20% of 96,000 active | AID 777;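 active = blocking of liver enzyme CYP2C9 beyond about 50% at 5 µM, limit read from the data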
Target sequence (P11712 whole entry, looked up): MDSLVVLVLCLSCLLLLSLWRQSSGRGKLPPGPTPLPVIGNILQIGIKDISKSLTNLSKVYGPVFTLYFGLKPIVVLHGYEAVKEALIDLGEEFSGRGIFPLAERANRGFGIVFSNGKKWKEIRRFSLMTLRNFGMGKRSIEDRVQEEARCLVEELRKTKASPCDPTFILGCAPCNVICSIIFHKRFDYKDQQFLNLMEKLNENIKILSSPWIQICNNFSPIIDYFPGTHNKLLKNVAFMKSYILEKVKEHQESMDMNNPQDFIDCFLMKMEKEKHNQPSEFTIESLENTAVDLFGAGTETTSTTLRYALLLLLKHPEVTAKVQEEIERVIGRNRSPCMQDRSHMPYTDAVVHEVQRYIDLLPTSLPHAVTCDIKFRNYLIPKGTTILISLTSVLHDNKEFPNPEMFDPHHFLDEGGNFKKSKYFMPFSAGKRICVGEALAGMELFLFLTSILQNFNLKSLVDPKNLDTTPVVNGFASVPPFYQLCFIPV
CYP2C9 activ – activators of human CYP2C9. P11712. recombinant CYP2C9, luciferin-H conversion, luminescence; hits give high values; factor 1 = untreated enzyme, 0 = blocked. activation factor at 5 µM. 1.4% of 96,000 active;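 active = activation factor of 2 or more for CYP2C9 at a 5 µM dose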;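 note: 0 = sulfaphenazole-blocked wells and 1 = vehicle-only wells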
Numbers without * were called inactive.

For CCn1c(COc2ccccc2C)nnc1SCC(=O)Nc1ccc2c(c1)OCCO2 the results were CYP2C19 act 1, CYP2C19 inh 0, CYP2C9 inh 1 and CYP2C9 activ 1.
Screening Cc1ccc(Cl)cc1N1CCN(C(=O)C2CCN(S(=O)(=O)c3cnc[nH]3)CC2)CC1 returned CYP2C19 act 0.8, CYP2C19 inh 23, CYP2C9 inh 29 and CYP2C9 activ 0.7.
Screening Cc1ccc(C)c(N2CCN(C(=O)C3CCN(c4nc(C)cc(C)n4)CC3)CC2)c1 returned CYP2C19 act 0.8, CYP2C19 inh 16, CYP2C9 inh -22 and CYP2C9 activ 1.2.
Cc1ccc(S(=O)(=O)NC2CCCc3ccccc32)cc1C (stereo unspecified) was read as CYP2C19 act 0.9, CYP2C19 inh 9, CYP2C9 inh -54 and CYP2C9 activ 1.5.
For CN(C)S(=O)(=O)NC(c1ccccc1)c1ccccc1 the results were CYP2C19 act 0.2, CYP2C19 inh 83*, CYP2C9 inh 60* and CYP2C9 activ 0.4.
For COc1ccc(-c2nn3c(-c4ccccc4)nnc3s2)cc1 the results were CYP2C19 act 0.3, CYP2C19 inh 74*, CYP2C9 inh 70* and CYP2C9 activ 0.3.
For COc1cc(C2c3c(-c4ccccc4)n[nH]c3C(=O)N2c2ccccc2)ccc1O (stereo unspecified) the results were CYP2C19 act 0.2, CYP2C19 inh 77*, CYP2C9 inh 92* and CYP2C9 activ 0.1.
Screening C/C(=N\NC(=O)c1ccc(Cl)cc1)c1cccc(NC(=O)C(C)C)c1 returned CYP2C19 act 0.9, CYP2C19 inh 9, CYP2C9 inh -8 and CYP2C9 activ 1.1.
Screening O=C(Oc1cccc2ccccc12)c1ccco1 returned CYP2C19 act 1, CYP2C19 inh 4, CYP2C9 inh -8 and CYP2C9 activ 1.1.
`CC1=Nn2c(nnc2-c2cccs2)SC1` gave CYP2C19 act 0.9, CYP2C19 inh 8, CYP2C9 inh 22 and CYP2C9 activ 0.8.
For Cc1cc(NCCCn2ccnc2)n2ncc(-c3ccccc3)c2n1 the results were CYP2C19 act 0, CYP2C19 inh 99*, CYP2C9 inh 98* and CYP2C9 activ 0.
CC(=O)Nc1c(-c2ccc(F)cc2)nc2ccccn12 was read as CYP2C19 act 1.1, CYP2C19 inh -14, CYP2C9 inh -2 and CYP2C9 activ 1.
For O=C(Cn1ncc2c3ccccc3n(Cc3ccccc3)c2c1=O)N1CCN(c2ncccn2)CC1 the results were CYP2C19 act 0, CYP2C19 inh 98*, CYP2C9 inh 77* and CYP2C9 activ 0.2.
For COc1ccc(-c2nnc(SCC(=O)c3[nH]c(C)c(C(C)=O)c3C)o2)cc1 the results were CYP2C19 act 0.4, CYP2C19 inh 63*, CYP2C9 inh 36 and CYP2C9 activ 0.6.
`CCCOC(=O)C1=C(C)NC2=C(C(=O)CC(C)(C)C2)C1c1ccc(N(C)C)cc1` (stereo unspecified) gave CYP2C19 act 0.1, CYP2C19 inh 85*, CYP2C9 inh 80* and CYP2C9 activ 0.2.
O=C(NCC(=O)N(CC1CCCO1)C(C(=O)NC1CCCCC1)c1ccc(F)cc1)c1ccco1 (stereo unspecified) was read as CYP2C19 act 0.9, CYP2C19 inh 9, CYP2C9 inh -9 and CYP2C9 activ 1.1.
COc1cccc(CN2C(=O)C3CCCN3c3ccc(S(=O)(=O)N4CCOCC4)cc32)c1 (stereo unspecified) was read as CYP2C19 act 0.7, CYP2C19 inh 27, CYP2C9 inh 62* and CYP2C9 activ 0.4.
`CCc1cc2c(=O)n(-c3ccccc3)c(=S)[nH]c2s1` gave CYP2C19 act 1, CYP2C19 inh 1, CYP2C9 inh 8 and CYP2C9 activ 0.9.
Screening Cc1ccccc1OCc1nnc(SCC(=O)Nc2ccc3c(c2)OCO3)n1C returned CYP2C19 act 0.2, CYP2C19 inh 76*, CYP2C9 inh -56 and CYP2C9 activ 1.6.
For CCCC(=O)NC1=C(C#N)C2(CCCC2)Cc2ccccc21 the results were CYP2C19 act 0.6, CYP2C19 inh 41, CYP2C9 inh 13 and CYP2C9 activ 0.9.
CCOc1ccc(S(=O)(=O)Nc2ccccc2C(=O)Nc2ccccc2N2CCOCC2)cc1 was read as CYP2C19 act 0.2, CYP2C19 inh 84*, CYP2C9 inh 69* and CYP2C9 activ 0.3.
For O=C1CC(NCc2ccncc2)C(=O)N1c1ccc(Cl)cc1 (stereo unspecified) the results were CYP2C19 act 0.1, CYP2C19 inh 88*, CYP2C9 inh 82* and CYP2C9 activ 0.2.
`O=C(Cn1nnc(-c2ccncc2)n1)NCCc1ccccc1` gave CYP2C19 act 0.3, CYP2C19 inh 73*, CYP2C9 inh 72* and CYP2C9 activ 0.3.
`COc1cccc(-c2[nH]nc3c2C(c2ccsc2)C(C#N)=C(N)O3)c1` (stereo unspecified) gave CYP2C19 act 0.8, CYP2C19 inh 21, CYP2C9 inh -6 and CYP2C9 activ 1.1.
For CCCn1cc(S(=O)(=O)CC(=O)Nc2ccc(OCC)cc2)c2ccccc21 the results were CYP2C19 act 0.8, CYP2C19 inh 24, CYP2C9 inh 30 and CYP2C9 activ 0.7.
Screening CCCCSc1nnc([C@H](CC(C)C)NC(=O)OC(C)(C)C)o1 returned CYP2C19 act 0.4, CYP2C19 inh 62*, CYP2C9 inh 56* and CYP2C9 activ 0.4.
Screening CCOC(=O)Cn1c(=O)oc2cc(S(=O)(=O)NCc3ccccn3)ccc21 returned CYP2C19 act 1, CYP2C19 inh -1, CYP2C9 inh 26 and CYP2C9 activ 0.7.
`Cc1occc1-c1nnc(SCC(=O)c2ccc(F)cc2)n1Cc1ccco1` gave CYP2C19 act 0.8, CYP2C19 inh 16, CYP2C9 inh 60* and CYP2C9 activ 0.4.
Screening CCOC1(OCC)N=C(N)C2(C#N)C(c3cccc(C)c3)C12C#N (stereo unspecified) returned CYP2C19 act 0.7, CYP2C19 inh 29, CYP2C9 inh 23 and CYP2C9 activ 0.8.
Screening CC1Cc2nc(SCC(=O)Nc3ccc4c(c3)OCO4)n(CCc3ccccc3)c(=O)c2S1 (stereo unspecified) returned CYP2C19 act 0.6, CYP2C19 inh 44, CYP2C9 inh 85* and CYP2C9 activ 0.2.
Screening COc1ccc(-c2nnc(SCc3ccccc3)n2N)cc1 returned CYP2C19 act 0.8, CYP2C19 inh 21, CYP2C9 inh -8 and CYP2C9 activ 1.1.
`C1=CC2CC1CC2CNCc1ccco1` (stereo unspecified) gave CYP2C19 act 0.9, CYP2C19 inh 10, CYP2C9 inh -7 and CYP2C9 activ 1.1.
Screening CCc1c(C)n([O-])c2c([n+]1=O)CCC2 returned CYP2C19 act 1, CYP2C19 inh -1, CYP2C9 inh -7 and CYP2C9 activ 1.1.
S=C(NCc1ccccn1)Nc1ccc(Cl)c(Cl)c1 was read as CYP2C19 act 0.5, CYP2C19 inh 51*, CYP2C9 inh 25 and CYP2C9 activ 0.8.
For COc1cccc(/C=N/n2cnnc2)c1OCc1ccccc1 the results were CYP2C19 act 0.6, CYP2C19 inh 41, CYP2C9 inh 44 and CYP2C9 activ 0.6.
C=CCn1c(SCC(=O)Nc2cc(C)nn2-c2ccccc2)nnc1C1CCCCC1 was read as CYP2C19 act 0.3, CYP2C19 inh 66*, CYP2C9 inh 42 and CYP2C9 activ 0.6.

Source: PubChem
